Test results as given in PubChem BioAssay (NCATS).
Values joined by “and” are separate entries in the source; they are usually repeats but may differ in a detail not shown here. Identical values can stand only once. Results filed as inconclusive are left out. Active and inactive are the calls of the source. Unless noted, calls follow the shape of the dose curve; as a rule, active = well fitted curve in the direction sought with a large enough effect; inconclusive = small, poorly fitted or top-dose-only effect, or another doubt; inactive = no such curve, though single readings can be large; an effect the other way counts as inactive or inconclusive.

How the values were obtained:
[1] = target: Glucocorticoid receptor (Homo sapiens) (UniProt P04150); test: GR-GFP Redistribution (AID 450;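 active = compounds whose dose series gives a full or clear partial fitted curve of increased nuclear translocation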; also: potency is read from the fitted curve at half-maximal effect); conditions: U2OS GR-GFP nuclear translocation, laser cytometry, 2 h
[2] = target: 3',5'-cyclic-AMP phosphodiesterase 4B (Homo sapiens) (UniProt Q07343); test: qHTS Assay for Inhibitors of PDE-IV (AID 607; active = well fitted activation curve with a large enough effect in the main read-out, with a control signal flat, not every such curve was filed as active; also: % of control where 0% means no effect)
Procedure, shortened: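 The readout is membrane depolarisation from a cAMP-sensing CNG channel, detected with a potential dye at ex 535/em 590. Cells were HEK293-derived (endogenous PDE-IV) at 1000 cells/well, titrated up to 22.9 uM final.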

[3] = target: Mitogen-activated protein kinase 10 (Mus musculus) (UniProt Q61831); test: JNK3 AlphaScreen Assay (AID 530; active = well fitted curve in either direction with a large enough effect, not every such curve was filed as active;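 also: kinase came from lysate of stimulated human HepG2 cells; signal reports phosphorylation of biotinylated GST-cJun 1-79 at Ser73 with 10 µM ATP; % is scaled to controls: 0 for no effect and ±100 for the full control effect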)
Procedure, shortened: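 Compound titrations were preincubated 15 minutes at room temperature with substrate, antibody and pre-activated JNK3-containing HepG2 lysate. Reactions were started with 10 uM ATP and stopped with EDTA-containing bead buffer for AlphaScreen detection.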

[4] = Cell Viability - N2a (AID 540); conditions: N2a mouse neuroblastoma cell viability; activity change, negative = cytotoxicity: at 92.2 µM (top of the series);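 also: cells exposed to compound for 40 h at 37 °C; nearly all actives have a fitted effect of over 45% in size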; also: potency is read from the fitted curve at half-maximal effect;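 as to activity change, negative = cytotoxicity: plate controls were DMSO alone for no effect and tamoxifen control for full effect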
Procedure, shortened: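 Luminescent ATP signal (CellTiter-Glo, 20 min at room temperature) served as the viability read-out after N2a cells were treated with compounds for 40 hours at 37 °C. Concentration-response data were fitted to the Hill equation for AC50.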

[5] = Cell Viability - HUV-EC-C (AID 542); also: nearly all actives have a fitted effect of over 35% in size; also: potency is read from the fitted curve at half-maximal effect; as to activity change, negative = cytotoxicity: % is scaled to controls: 0 for no effect and ±100 for the full control effect
Procedure, shortened: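 qHTS cytotoxicity: HUV-EC-C, 1000 cells/well, 5 hr settle, compound 40 hr 37 °C, CellTiter-Glo, luminescence. AC50 via Hill equation.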

[6] = Cell Viability - H-4-II-E (AID 543); also: nearly all actives have a fitted effect of over 35% in size; also: potency is read from the fitted curve at half-maximal effect
Procedure, shortened: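 Luminescent ATP signal (CellTiter-Glo) served as the viability read-out, with cytotoxicity seen as a concentration-dependent ATP drop. Cells were treated for 40 hours in complete medium. AC50 values derive from Hill-equation modelling.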

[7] = Cell Viability - SH-SY5Y (AID 544); conditions: SH-SY5Y neuroblastoma cell viability; viability change, negative = cytotoxic: at 92.2 µM (top of the series); also: nearly all actives have a fitted effect of over 55% in size; also: potency is read from the fitted curve at half-maximal effect
Procedure, shortened: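 Luminescent ATP read-out (CellTiter-Glo) measures loss of viable SH-SY5Y neuroblastoma cells after 40 hr compound exposure at 37 °C. AC50 values derive from standard Hill modelling of qHTS concentration-response data.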

[8] = Cell Viability - Renal Proximal Tubule (AID 545); conditions: renal proximal tubule cells viability, primary cells of rat origin; activity change, negative = cytotoxicity: at 91.7 µM (top of the series); also: nearly all actives have a fitted effect of over 40% in size
Procedure, shortened: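 Rat kidney proximal tubule cells, freshly isolated; 1000 cells/well, 5 hr settle, compound 40 hr 37 °C. CellTiter-Glo 20 min RT, luminescence read. AC50 by standard Hill fit.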

[9] = Cell Viability - Mesenchymal (AID 546); conditions: mesenchymal cells viability, qHTS; activity change, negative = cytotoxicity: at 91.7 µM (top of the series);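 also: cells exposed to compound for 40 hours before reading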
Procedure, shortened: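 AC50 values reflect the drop in intracellular ATP in a human kidney mesenchymal line derived from normal glomeruli. Treatment lasts 40 hr at 37 °C in complete medium, and the signal comes from CellTiter-Glo luminescence.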

[10] = Cellular Toxicity (caspase-3) Mesangial (AID 660); conditions: Potency: caspase-3 activation;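 also: combined caspase 3 and 7 activity read by Caspase-Glo luminescence; cells exposed to compound for 16 h before the caspase read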
Procedure, shortened: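 Mesangial cells, 1000/well, 5 h settle at 37 °C; compound 16 h, 37 °C; Caspase-Glo 3/7 reagent 20 min RT; luminescence. Norm.: DMSO = 0%, tamoxifen 100 uM = 100%. AC50, Hill fit.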

[11] = Cellular Toxicity (caspase-3) SK-N-SH (AID 661); also: potency is read from the fitted curve at half-maximal effect;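 as to caspase-3 activation: 0% = DMSO basal and 100% = 10 µM staurosporine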
Procedure, shortened: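 Human neuroblastoma SK-N-SH, 1500 cells/well, 5 hr pre-incubation, then compound 16 hr, 37 °C. Caspase-Glo 3/7 reagent, 1 hr RT, luminescence. Norm. to DMSO/10 uM staurosporine; Hill-fit AC50.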

[12] = Cellular Toxicity (caspase-3) H-4-II-E (AID 663); conditions: H-4-II-E rat hepatoma, scaled: DMSO 0%, 100 µM tamoxifen 100%; at 92.2 µM (top of the series);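 also: cells exposed to compound for 16 hr before readout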
Procedure, shortened: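 Apoptosis induction is scored as increased luminescence from caspase 3/7 substrate cleavage in rat hepatoma H-4-II-E cells exposed to compound for 16 hr. Activity is scaled between DMSO and 100 uM tamoxifen.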

[13] = Cellular Toxicity (caspase-3) Hek293 (AID 664); conditions: HEK293 caspase-3 activation, DMSO = 0%, 100 µM tamoxifen = 100%; at 92.2 µM (top of the series);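 also: cells exposed to compound for 16 h at 37 °C before readout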
Procedure, shortened: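 Cells plated, 5 hr at 37 °C; compounds added; 16 hr at 37 °C; Caspase-Glo 3/7 reagent, 20 min RT; luminescence read. Activation expressed relative to DMSO and 100 uM tamoxifen, AC50 by Hill model.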

[14] = Cellular Toxicity (caspase-3) HepG2 (AID 654);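 also: cells exposed to compound for 16 hours before reading; 0% = DMSO alone and 100% = caspase signal from 100 µM tamoxifen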
Procedure, shortened: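 Cells plated 5 hr at 37 °C, compound added, incubated 16 hr at 37 °C. Caspase-Glo 3/7 reagent followed, 20 min at room temperature, then luminescence read. Activation scored as signal increase; AC50 from Hill fit.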

[15] = Cellular Toxicity (caspase-3) Jurkat (AID 655);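 also: cells exposed to compound for 16 h at 37 °C before reading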
Procedure, shortened: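 Luminescent caspase-3/7 readout (aminoluciferin substrate cleavage) in human T-cell leukemia Jurkat cells after 16 hr compound exposure. Concentration-response normalized to DMSO and 100 uM tamoxifen; AC50 by standard Hill equation.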

[16] = Cellular Toxicity (caspase-3) HUV-EC-C (AID 656)
Procedure, shortened: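 Luminescent caspase-3/7 activation (aminoluciferin substrate cleavage) in HUV-EC-C cells after 16 hr compound exposure, 37°C. Signal normalized to DMSO basal and 100 uM tamoxifen as 100%; AC50 from concentration-response fitted with the Hill equation.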

[17] = Cellular Toxicity (caspase-3) SHSY5Y (AID 657);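 also: cells exposed to compound for 16 hours at 37 °C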
Procedure, shortened: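 Luminescent caspase-3/7 readout (aminoluciferin release) in SH-SY5Y cells after 16 h compound exposure in complete medium. Activity scaled between DMSO basal and 10 uM staurosporine as 100%; concentration-response fitted to Hill equation for AC50.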

[18] = Cellular Toxicity (caspase-3) BJ (AID 658);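 also: 0% = DMSO basal and 100% = 10 µM staurosporine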
Procedure, shortened: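 Readout: Caspase-Glo 3/7 luminescence increase in BJ cells after 16 hr treatment at 37 °C. Staurosporine and tamoxifen served as positive controls; AC50 values came from Hill modelling of data normalized to DMSO and 10 uM staurosporine.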

[19] = Cellular Toxicity (caspase-3) MRC-5 (AID 659);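 also: 0% = DMSO basal and 100% = 10 µM staurosporine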
Procedure, shortened: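 Concentration-dependent caspase 3/7 activation is measured in human normal lung fibroblasts (MRC-5) following 16-hour treatment. AC50 values come from standard Hill-equation modeling of luminescence normalized to DMSO and 10 uM staurosporine.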

Sequence of 3',5'-cyclic-AMP phosphodiesterase 4B (Homo sapiens) (Q07343 whole entry, looked up): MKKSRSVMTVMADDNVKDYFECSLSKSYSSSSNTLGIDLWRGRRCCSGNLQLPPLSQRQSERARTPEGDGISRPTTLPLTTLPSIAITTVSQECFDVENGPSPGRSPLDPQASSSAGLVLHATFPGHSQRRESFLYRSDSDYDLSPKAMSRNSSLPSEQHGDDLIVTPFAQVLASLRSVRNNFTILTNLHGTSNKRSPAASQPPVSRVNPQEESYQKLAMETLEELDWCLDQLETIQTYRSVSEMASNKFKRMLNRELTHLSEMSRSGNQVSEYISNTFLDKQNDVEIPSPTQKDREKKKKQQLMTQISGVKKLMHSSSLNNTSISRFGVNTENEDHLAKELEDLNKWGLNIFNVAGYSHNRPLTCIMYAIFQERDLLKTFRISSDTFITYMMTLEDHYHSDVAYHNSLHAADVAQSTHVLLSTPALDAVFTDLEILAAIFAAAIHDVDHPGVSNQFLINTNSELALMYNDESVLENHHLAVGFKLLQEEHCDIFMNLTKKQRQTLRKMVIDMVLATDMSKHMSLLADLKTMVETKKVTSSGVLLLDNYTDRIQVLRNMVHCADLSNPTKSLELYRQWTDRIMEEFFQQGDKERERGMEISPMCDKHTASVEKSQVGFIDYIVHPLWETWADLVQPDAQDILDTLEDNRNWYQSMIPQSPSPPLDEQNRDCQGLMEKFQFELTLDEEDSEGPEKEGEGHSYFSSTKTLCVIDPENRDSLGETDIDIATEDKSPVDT
Sequence of Glucocorticoid receptor (Homo sapiens) (P04150 whole entry, looked up): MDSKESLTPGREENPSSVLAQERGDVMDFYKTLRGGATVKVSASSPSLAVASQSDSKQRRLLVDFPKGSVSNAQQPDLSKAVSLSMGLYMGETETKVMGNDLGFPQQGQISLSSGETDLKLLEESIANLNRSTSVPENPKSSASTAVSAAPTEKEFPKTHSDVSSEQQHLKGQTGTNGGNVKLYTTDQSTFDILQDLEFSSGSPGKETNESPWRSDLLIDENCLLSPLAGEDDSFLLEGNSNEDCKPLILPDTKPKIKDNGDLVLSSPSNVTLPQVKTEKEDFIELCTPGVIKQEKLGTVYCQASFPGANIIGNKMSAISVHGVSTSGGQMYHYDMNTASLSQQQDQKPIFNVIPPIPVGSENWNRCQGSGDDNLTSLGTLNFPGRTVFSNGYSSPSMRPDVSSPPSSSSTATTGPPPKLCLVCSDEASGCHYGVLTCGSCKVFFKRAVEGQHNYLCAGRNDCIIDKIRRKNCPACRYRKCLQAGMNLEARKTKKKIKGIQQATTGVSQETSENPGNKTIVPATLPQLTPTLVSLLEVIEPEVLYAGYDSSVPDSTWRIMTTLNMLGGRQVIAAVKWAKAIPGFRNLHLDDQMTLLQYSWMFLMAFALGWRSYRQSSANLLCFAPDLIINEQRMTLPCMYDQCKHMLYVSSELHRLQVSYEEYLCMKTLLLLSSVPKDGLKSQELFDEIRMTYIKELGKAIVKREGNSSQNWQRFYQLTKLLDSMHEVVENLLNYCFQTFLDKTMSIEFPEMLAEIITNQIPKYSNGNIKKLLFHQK

O=C(O)c1cc(=O)c2c(Cl)cc(Cl)cc2[nH]1
inactive: Potency [1] > 46 µM | outcome [2]

C=C[C@H]1CN2CC[C@@H]1C[C@@H]2[C@@H](O)c1ccnc2ccc(OC)cc12
inactive: Potency [3]

N=C1N=C(N)c2cc3ccccc3cc21
inactive: Potency [3] | Potency [10] | caspase-3 activation [13] 9.9%
active: activity change, negative = cytotoxicity [4] -112% | Potency [5] 50.1 µM | Potency [6] 31.6 µM | viability change, negative = cytotoxic [7] -99% | activity change, negative = cytotoxicity [8] -85.8% | activity change, negative = cytotoxicity [9] -91.8% | Potency [11] 31.6 µM | caspase-3 activation [12] 153%

CCCCCCCCCCCCCCCCCC(=O)O
inactive: Potency [3] | Potency [4] | Potency [5] | Potency [6] | Potency [7] | activity change, negative = cytotoxicity [8] -6.5% | Potency [9] | Potency [14] | Potency [15] | outcome [16] | outcome [17] | outcome [18] | outcome [19] | Potency [10] | Potency [11] | caspase-3 activation [12] -0.546% | caspase-3 activation [13] 0.144%

N#C/C(=C\c1ccc(O)c(O)c1)C(=O)c1ccc(O)c(O)c1
inactive: Potency [1] > 46 µM | outcome [2]

Ic1ccc(N2CCN(Cc3c[nH]c4ncccc34)CC2)cc1
inactive: Potency [1] > 46 µM | outcome [2]

S=c1[nH]c2ccccc2s1
inactive: Potency [3] | Potency [4] | Potency [5] | Potency [6] | Potency [7] | activity change, negative = cytotoxicity [8] -20.5% | Potency [9] | Potency [14] | Potency [15] | outcome [16] | outcome [17] | outcome [18] | outcome [19] | Potency [10] | Potency [11] | caspase-3 activation [12] 0.172% | caspase-3 activation [13] 1.33%

O=C1NC(O)=NC1(c1ccccc1)c1ccccc1
inactive: Potency [1] > 46 µM | outcome [2]

CC(C)NCC(O)COc1cccc2ccccc12 (stereo unspecified)
inactive: Potency [3] | Potency [4] | Potency [7] | Potency [14] | Potency [15] | outcome [16] | outcome [17] | outcome [18] | outcome [19] | Potency [10] | Potency [11] | caspase-3 activation [12] 12.6% | caspase-3 activation [13] 0.268%
active: Potency [6] 39.8 µM

Nc1ccc([N+](=O)[O-])cc1O
inactive: Potency [3] | Potency [5] | Potency [6] | Potency [7] | activity change, negative = cytotoxicity [8] -10.2% | Potency [9] | Potency [14] | Potency [15] | outcome [16] | outcome [17] | outcome [18] | outcome [19] | Potency [10] | Potency [11] | caspase-3 activation [12] 2.85% | caspase-3 activation [13] -2.49%

O=C1CN(/N=C/c2ccc([N+](=O)[O-])o2)C(=O)N1
inactive: Potency [3] | Potency [5] | Potency [9] | Potency [14] | Potency [15] | outcome [16] | outcome [17] | outcome [18] | outcome [19] | Potency [10] | Potency [11] | caspase-3 activation [12] -0.519% | caspase-3 activation [13] -0.37%
active: Potency [4] 31.6 µM

CCCOC(=O)c1ccc(O)cc1
inactive: Potency [3] | Potency [4] | Potency [5] | Potency [6] | Potency [7] | activity change, negative = cytotoxicity [8] -13.5% and -15.2% | Potency [9] | Potency [14] | Potency [15] | outcome [16] | outcome [17] | outcome [18] | outcome [19] | Potency [10] | Potency [11] | caspase-3 activation [12] 1.99% and 0.213% | caspase-3 activation [13] 0.939% and -1.18%

C#C[C@]1(O)CC[C@H]2[C@@H]3CCc4cc(O)ccc4[C@H]3CC[C@@]21C
active: Potency [6] 20 µM | Potency [7] 31.6 µM
inactive: Potency [3] | Potency [4] | Potency [9] | Potency [14] | Potency [15] | outcome [16] | outcome [17] | outcome [18] | outcome [19] | Potency [10] | Potency [11] | caspase-3 activation [12] 3.92% | caspase-3 activation [13] -0.747%

CN(C)c1ccc(N=NS(=O)(=O)O)cc1
active: Potency [4] 31.6 µM | Potency [6] 0.126 µM
inactive: Potency [3] | Potency [5] | activity change, negative = cytotoxicity [8] 12.3% | Potency [9] | Potency [14] | Potency [15] | outcome [16] | outcome [17] | outcome [18] | outcome [19] | Potency [10] | Potency [11] | caspase-3 activation [12] 11.8% | caspase-3 activation [13] -1.18%
